Test [1] in a line: qHTS of pediatric cancer cell lines to identify multiple opportunities for drug repurposing: Primary screen for BT-37 cells (AID 1347094). Also: potency is read from the fitted curve at half-maximal effect.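 As to activity change, negative = cytotoxic: series mostly up to about 57 µM; plate controls were DMSO for no effect and bortezomib for full effect.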 A digest of the protocol: (§1)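 Luminescence from CellTiter-Glo served as readout of metabolically active cells after 48 h compound exposure. Titrations: MIPE 11-point, from 0.78 nM; NPC 8-point, from 0.59 nM (final). Concentration-response curves came straight from the primary screen.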
On the technique in general: In qHTS, concentration-response curves come from the screen itself.

Test [2] can be described thus: qHTS of pediatric cancer cell lines to identify multiple opportunities for drug repurposing: Primary screen for NB-EBc1 cells (AID 1347095). Also: potency is read from the fitted curve at half-maximal effect.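 As to activity change, negative = cytotoxic: plate controls were DMSO neutral control for no effect and bortezomib for full effect.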 A digest of the protocol:
as §1

A short description of test [3]: qHTS of pediatric cancer cell lines to identify multiple opportunities for drug repurposing: Primary screen for U-2 OS cells (AID 1347096).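 Also: plate controls were DMSO wells for no effect and bortezomib positive control wells for full effect; nearly all actives have a fitted effect of over 50% in size.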 The method in brief:
(§2)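 Cells (500-1,000/well) rested 5 h, then received compounds for 48 h; metabolically active cells were measured by CellTiter-Glo luminescence. Final concentrations spanned up to 46 µM (MIPE, 11-point) or 0.59 nM-46 µM (NPC, 8-point) in primary screens, 11-point in follow-ups.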

The nature of test [4]: qHTS of pediatric cancer cell lines to identify multiple opportunities for drug repurposing: Primary screen for Saos-2 cells (AID 1347097). Also: nearly all actives have a fitted effect of over 40% in size. As to activity change, negative = cytotoxic: % is scaled to controls: 0 for no effect and ±100 for the full control effect. The method in brief:
as §1

The nature of test [5]: qHTS of pediatric cancer cell lines to identify multiple opportunities for drug repurposing: Primary screen for BT-12 cells (AID 1347101). Also: nearly all actives have a fitted effect of over 25% in size. Also: potency is read from the fitted curve at half-maximal effect.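 As to activity change, negative = cytotoxic: plate controls were DMSO for no effect and bortezomib positive control for full effect.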 A digest of the protocol: as §2
Test [6] is described as follows: qHTS of pediatric cancer cell lines to identify multiple opportunities for drug repurposing: Primary screen for OHS-50 cells (AID 1347103). Also: nearly all actives have a fitted effect of over 40% in size. Also: potency is read from the fitted curve at half-maximal effect.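 As to activity change, negative = cytotoxic: plate controls were DMSO neutral control for no effect and bortezomib positive control for full effect.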 A digest of the protocol: as §2
The nature of test [7]: qHTS of pediatric cancer cell lines to identify multiple opportunities for drug repurposing: Primary screen for RD cells (AID 1347104). Also: nearly all actives have a fitted effect of over 55% in size. Also: potency is read from the fitted curve at half-maximal effect.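 As to activity change, negative = cytotoxic: plate controls were DMSO for no effect and bortezomib for full effect.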 The method in brief: as §1
Test [8] in a line: qHTS of pediatric cancer cell lines to identify multiple opportunities for drug repurposing: Primary screen for control Hh wild type fibroblast cells (AID 1347106).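 Also: series mostly up to about 46 µM; % is scaled to controls: 0 for no effect and ±100 for the full control effect; a drop in luminescence marks cytotoxicity and a rise apparent proliferation; nearly all actives have a fitted effect of over 55% in size.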 A digest of the protocol:
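Cells (500-1,000/well) in growth media were settled 5 h at 37 degrees C, then given compounds for 48 h. Viability was read as CellTiter-Glo luminescence. Primary runs used MIPE at 11 points (0.78 nM-46 µM) and NPC at 8 points (0.59 nM-46 µM); follow-ups used 11 points.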

The nature of test [9]: qHTS of pediatric cancer cell lines to identify multiple opportunities for drug repurposing: Primary screen for Rh30 cells (AID 1347107). Also: series mostly up to about 46 µM; % is scaled to controls: 0 for no effect and ±100 for the full control effect; nearly all actives have a fitted effect of over 75% in size. A digest of the protocol:
as §2

Test [10] can be described thus: qHTS of pediatric cancer cell lines to identify multiple opportunities for drug repurposing: Primary screen for Rh41 cells (AID 1347108). Also: nearly all actives have a fitted effect of over 70% in size.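 As to activity change, negative = cytotoxic: series mostly up to about 46 µM; luminescence drop marks cytotoxic hits.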 The method in brief: as §1
Test [11] is described as follows: qHTS of pediatric cancer cell lines to identify multiple opportunities for drug repurposing: Confirmatory screen for NB1643 cells (AID 1347109). Also: nearly all actives have a fitted effect of over 45% in size.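 As to activity change, negative = cytotoxic: plate controls were DMSO for no effect and bortezomib for full effect.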 A digest of the protocol: as §2
The nature of test [12]: qHTS of pediatric cancer cell lines to identify multiple opportunities for drug repurposing: Confirmatory screen for A673 cells (AID 1347110).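 Also: potency is read from the fitted curve at half-maximal effect; cells exposed to compound for 48 h before the viability read; nearly all actives have a fitted effect of over 65% in size.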 The method in brief:
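A673 cells seeded at 500-1,000 cells/well, rested 5 h, then dosed; primary MIPE 11-point (0.78 nM to 46 µM), NPC (0.59 nM to 46 µM); confirmatory 11-point. CellTiter-Glo luminescence after 48 h.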

A short description of test [13]: qHTS of pediatric cancer cell lines to identify multiple opportunities for drug repurposing: Confirmatory screen for SK-N-MC cells (AID 1347111).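 Also: potency is read from the fitted curve at half-maximal effect; cells exposed to compound for 48 h before the readout; nearly all actives have a fitted effect of over 70% in size.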 The method in brief:
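Seed 500-1,000 cells/well; rest 5 h at 37 degrees C. Pin-transfer compounds, 11-point titration. Incubate 48 h. Add CellTiter-Glo, 15 min RT, read luminescence.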

The nature of test [14]: qHTS of pediatric cancer cell lines to identify multiple opportunities for drug repurposing: Confirmatory screen for BT-12 cells (AID 1347112). Also: nearly all actives have a fitted effect of over 55% in size. Also: potency is read from the fitted curve at half-maximal effect. The method in brief: as §2
Test [15] in a line: qHTS of pediatric cancer cell lines to identify multiple opportunities for drug repurposing: Confirmatory screen for LAN-5 cells (AID 1347113). Also: nearly all actives have a fitted effect of over 65% in size. The method in brief:
as §2

Test [16] in a line: qHTS of pediatric cancer cell lines to identify multiple opportunities for drug repurposing: Primary screen for MG 63 (6-TG R) cells (AID 1347105). Also: nearly all actives have a fitted effect of over 50% in size. As to activity change, negative = cytotoxic: % is scaled to controls: 0 for no effect and ±100 for the full control effect. The method in brief: as §1
Test [17] is described as follows: qHTS of pediatric cancer cell lines to identify multiple opportunities for drug repurposing: Primary screen for NB1643 cells (AID 1347099). Also: nearly all actives have a fitted effect of over 50% in size. Also: potency is read from the fitted curve at half-maximal effect.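 As to activity change, negative = cytotoxic: plate controls were DMSO neutral control for no effect and bortezomib positive control for full effect.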 A digest of the protocol:
as §1

Test [18] in a line: qHTS of pediatric cancer cell lines to identify multiple opportunities for drug repurposing: Primary screen for LAN-5 cells (AID 1347100).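 As to activity change, negative = cytotoxic: plate controls were DMSO neutral control for no effect and bortezomib positive control for full effect.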 A digest of the protocol: as §2
A short description of test [19]: qHTS of pediatric cancer cell lines to identify multiple opportunities for drug repurposing: Primary screen for Rh18 cells (AID 1347102). Also: nearly all actives have a fitted effect of over 65% in size. As to activity change, negative = cytotoxic: % is scaled to controls: 0 for no effect and ±100 for the full control effect. The method in brief:
as §2

Test [20] is described as follows: qHTS of pediatric cancer cell lines to identify multiple opportunities for drug repurposing: Primary screen for SK-N-SH cells (AID 1347098). Also: nearly all actives have a fitted effect of over 65% in size.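 As to activity change, negative = cytotoxic: DMSO served as neutral control and bortezomib at 2.3 µM as positive control; % is scaled to controls: 0 for no effect and ±100 for the full control effect.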 The method in brief:
as §2

For 14 compounds, Potency and activity change, negative = cytotoxic results are on record in PubChem BioAssay (NCATS).

Inconclusive results are not listed. Unmarked numbers belong to inactive results. Calls of active or inactive are those of the source. Calls follow the shape of the dose curve; as a rule, active = well fitted curve in the direction sought with a large enough effect; inconclusive = small, poorly fitted or top-dose-only effect, or another doubt; inactive = no such curve, though single readings can be large; an effect the other way counts as inactive or inconclusive.

Turning to `C#CCC(Cc1cnc2nc(N)nc(N)c2n1)c1ccc(C(=O)N[C@@H](CCC(=O)O)C(=O)O)cc1` (stereo partly drawn), the Potency in test [1] is 54.4 nM (active); in [2] it was 372 nM (active); in test [5], 48.5 nM (active); in test [6], 109 nM (active); in test [7], 74.3 nM (active); in test [12] it was 65.7 nM (active). The values for the Potency in test [13] and in [14] were 52.2 nM (active) and 104 nM (active), respectively. Also, the Potency result in test [3], in test [4], in test [8], in [9], in [10] and in test [11] was “inactive” in each case. In addition, the Potency entry in [15] was “inactive”.
In the case of `CC(=O)OC[C@@H]1O[C@@H](n2ccc(=O)[nH]c2=O)[C@H](OC(C)=O)[C@H]1OC(C)=O`, the Potency entry in test [1], in test [2], in test [3], in test [5], in test [6] and in test [7] was “inactive” throughout. Also, the Potency result in test [16] and in [8] was “inactive” throughout.
Regarding `NC(=O)c1ncn([C@@H]2O[C@H](CO)[C@@H](O)[C@@H]2O)c1N`, the Potency result in test [1], in test [2], in test [3], in test [17], in test [18] and in [19] was “inactive” in each case. The Potency entry in test [6], in test [7], in test [16], in test [8] and in test [10] was “inactive” each time.
Regarding `Cn1cc(-c2ccc3ncc(Cc4ccc5ncccc5c4)n3n2)cn1`, the Potency result in [1], in [2], in test [3], in test [20], in test [17] and in [18] was “inactive” in each case. Further, the Potency entry in [5], in test [6], in [7], in [16], in [8] and in test [9] was “inactive” in each case.
Regarding `CC(C)(C)[C@H](NC(=O)c1ccc(N)c(Cl)c1)C(=O)N1CCC[C@@H]1C(=O)N[C@H](C#N)CC(=O)O`, the activity change, negative = cytotoxic in test [1] is -11.4% [at 6.03 µM]; in test [2], 14.9% [at 4.84 µM]; in [3], 9.94% [at 4.84 µM]; in [18], 8.05% [at 4.84 µM]; in test [5], 15.5% [at 6.03 µM]; in [6] it was -19.6% [at 6.18 µM]. The activity change, negative = cytotoxic in test [16] is -25.9% [at 4.84 µM]; in test [8] it was -7.94% [at 4.84 µM]; in test [9], 14.6% [at 4.84 µM]. The Potency in test [17] is 1050 nM (active).
`CC(C)(C)c1nc2c3cc[nH]c(=O)c3c3cc(F)ccc3c2[nH]1`: the Potency entry in test [1], in test [2], in test [3], in [5], in test [19] and in test [16] was “inactive” throughout. For the same compound, the Potency result in [8], in [9] and in test [10] was “inactive” throughout. Besides, the Potency was 9610 nM (active) in test [20] and 2350 nM (active) in [18].
Regarding `CCC(C=C[C@@H]1OC(=O)C=C[C@H]1C)=C[C@H](C)CC=CC(C)=C[C@@H](C)C(=O)[C@@H](C)[C@H](O)[C@@H](C)CC(C)=CC(=O)O`, the Potency in test [1] was 10.2 nM (active); in test [2], 24.7 nM (active); in test [20] it was 40.3 nM (active); in test [17], 27.7 nM (active); in test [5], 32.2 nM (active); in [6], 128 nM (active). Also, the Potency in test [7] was 78.2 nM (active); in test [10] it was 24.7 nM (active); in test [12], 32.2 nM (active); in test [13], 6.4 nM (active); in test [14] it was 16.1 nM (active); in [15] it was 5.1 nM (active). For the same compound, the values for the activity change, negative = cytotoxic in test [3] and in test [9] were 13.2% [at 1.86 µM] and -1.27% [at 1.86 µM], respectively.
`CC(C)(O)CC[C@@H](O)[C@](C)(O)[C@H]1CC[C@@]2(O)C3=CC(=O)[C@@H]4C[C@@H](O)[C@@H](O)C[C@]4(C)[C@@H]3CC[C@]12C`: the Potency entry in [1], in [2], in test [3], in test [4], in test [5] and in test [19] was “inactive” each time. For the same compound, the Potency entry in test [6], in test [16], in test [8], in test [9] and in test [10] was “inactive” in each case.
Regarding `CCCc1nc(C(C)(C)O)c(C(=O)O)n1Cc1ccc(-c2ccccc2-c2nn[nH]n2)cc1`, the Potency result in [1], in test [2], in test [3], in test [4], in test [18] and in [5] was “inactive” each time. Also, the Potency result in test [19], in [6], in [16], in test [8], in [9] and in [10] was “inactive” each time.
Regarding `COc1ccc2c(c1OC)C(=O)OC2[C@H]1c2c(cc3c(c2OC)OCO3)CCN1C` (stereo partly drawn), the Potency in test [1] is 611 nM (active); in [2], 372 nM (active); in test [4], 235 nM (active); in test [17], 1180 nM (active); in test [6], 137 nM (active); in test [7], 372 nM (active). Also, the Potency in test [10] is 469 nM (active). Further, the Potency result in [19], in test [11], in test [14] and in [15] was “inactive” in each case.
Regarding `CCOc1cc2ncc(C#N)c(Nc3ccc(OCc4ccccn4)c(Cl)c3)c2cc1NC(=O)C=CCN(C)C`, the Potency was 1090 nM (active) in test [1]; 332 nM (active) in test [2]; 1180 nM (active) in test [4]; 121 nM (active) in test [20]; 590 nM (active) in test [17]; 1480 nM (active) in [18]. Moreover, the Potency in test [5] was 1930 nM (active); in [6], 863 nM (active); in test [7] it was 418 nM (active); in [12] it was 10400 nM (active); in test [13] it was 10400 nM (active).
As to `Cc1ncc(-c2ccnc(Nc3ccc(S(C)(=O)=O)cc3)n2)n1C(C)C`, the Potency in test [1] is 6110 nM (active); in [2], 2350 nM (active); in test [4] it was 3720 nM (active); in [17], 2350 nM (active); in test [5], 3850 nM (active); in [6], 3850 nM (active). Further, the Potency in test [7] was 6620 nM (active); in test [10], 5900 nM (active); in test [14], 3290 nM (active). Besides, the Potency result in test [8] and in test [9] was “inactive” each time.
Consider `CCOC(=O)N1CCN([N+]([O-])=NOc2ccc([N+](=O)[O-])cc2[N+](=O)[O-])CC1`, for which the Potency is 15300 nM (active) in [1]; 5260 nM (active) in test [2]; 18700 nM (active) in [4]; 11800 nM (active) in test [18]; 13700 nM (active) in test [6]; 18700 nM (active) in test [7]. The Potency in test [16] was 18700 nM (active); in test [10], 4180 nM (active). For the same compound, the Potency result in [8] and in [9] was “inactive” throughout.
For `COc1cccc2c1C(=O)c1c(O)c3c(c(O)c1C2=O)C[C@@](O)(C(=O)CO)C[C@H]3O[C@H]1C[C@H](N)[C@H](O)[C@H](C)O1`, the Potency in test [1] is 122 nM (active); in test [2], 46.9 nM (active); in test [4], 1320 nM (active); in test [20], 242 nM (active); in [17] it was 526 nM (active); in test [5], 485 nM (active). The Potency was 662 nM (active) in test [19]; 611 nM (active) in [6]; 833 nM (active) in test [7]; 743 nM (active) in [10]; 522 nM (active) in test [11]; 928 nM (active) in [12]. In addition, the Potency in test [13] is 414 nM (active); in test [14] it was 1470 nM (active); in test [15], 369 nM (active). In addition, in test [9], the Potency entry is “inactive”.
